Measured values published in publication PMC4336329 (PLoS ONE, 2015).
In all, about 310,000 compounds went through this assay and about 2,200 (0.71%) showed an effect of 50% or more. Effects have a minus sign here. For the sample, strong results were picked, then their nearest neighbours and some compounds at random.

Molecular target: human ether-à-go-go-related gene (hERG) potassium channel (human, UniProt Q12809)
Test: primary screen, population patch clamp on CHO cells stably expressing hERG; higher = less effect of the substance

Chain of human ether-à-go-go-related gene (hERG) potassium channel (Q12809 whole entry, looked up): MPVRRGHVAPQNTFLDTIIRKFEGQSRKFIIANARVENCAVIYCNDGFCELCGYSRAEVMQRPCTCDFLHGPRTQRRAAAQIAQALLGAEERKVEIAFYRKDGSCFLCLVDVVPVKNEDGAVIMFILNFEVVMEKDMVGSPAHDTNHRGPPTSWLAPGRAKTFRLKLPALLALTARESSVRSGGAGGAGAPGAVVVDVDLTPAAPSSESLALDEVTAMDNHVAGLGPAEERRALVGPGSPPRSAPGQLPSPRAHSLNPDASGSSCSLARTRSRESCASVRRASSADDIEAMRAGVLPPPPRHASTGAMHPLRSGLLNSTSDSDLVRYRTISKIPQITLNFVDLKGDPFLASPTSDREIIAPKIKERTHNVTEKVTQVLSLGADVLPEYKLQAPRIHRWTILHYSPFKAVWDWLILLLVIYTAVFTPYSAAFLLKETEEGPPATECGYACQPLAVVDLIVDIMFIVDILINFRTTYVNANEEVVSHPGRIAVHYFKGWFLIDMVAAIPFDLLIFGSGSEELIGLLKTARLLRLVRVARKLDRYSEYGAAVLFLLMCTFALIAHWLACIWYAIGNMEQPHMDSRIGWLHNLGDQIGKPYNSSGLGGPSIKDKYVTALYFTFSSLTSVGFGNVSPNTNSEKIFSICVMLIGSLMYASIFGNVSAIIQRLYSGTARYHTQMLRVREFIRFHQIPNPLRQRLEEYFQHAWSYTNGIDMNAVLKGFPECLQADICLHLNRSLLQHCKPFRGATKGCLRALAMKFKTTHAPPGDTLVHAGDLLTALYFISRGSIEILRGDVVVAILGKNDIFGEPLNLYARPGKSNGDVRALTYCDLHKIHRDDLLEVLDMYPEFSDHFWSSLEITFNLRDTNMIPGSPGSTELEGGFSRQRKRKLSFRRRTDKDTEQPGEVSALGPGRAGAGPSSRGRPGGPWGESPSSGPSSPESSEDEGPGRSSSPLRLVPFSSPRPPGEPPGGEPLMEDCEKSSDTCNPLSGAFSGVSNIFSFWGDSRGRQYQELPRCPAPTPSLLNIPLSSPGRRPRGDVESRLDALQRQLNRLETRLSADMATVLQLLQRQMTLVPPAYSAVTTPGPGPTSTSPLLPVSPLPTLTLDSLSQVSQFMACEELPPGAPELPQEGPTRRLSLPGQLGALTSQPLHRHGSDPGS

| Compound | hERG current change (%, negative = inhibition) at 1uM |
| --- | --- |
| CCC(c1nnnn1CS(=O)(=O)c1ccc(C)cc1)N1CCC(C(N)=O)CC1.Cl (stereo not shown) | -3.7% |
| Br.COc1ccccc1NS(=O)(=O)c1cc(N2Cc3ccccc3C2=N)ccc1N1CCOCC1 | -61.2% |
| O=C(COc1ccccc1)N(Cc1ccco1)c1ccc(O)cc1 | 8.59% |
| O=C(OCn1nnc2ccccc2c1=O)c1cccc(S(=O)(=O)N2CCOCC2)c1 | 12.9% |
| Cc1ccnc(NS(=O)(=O)c2cccs2)c1 | 12.9% |
| CCc1ccccc1NNC(=O)c1snnc1C | 1.7% |
| OCC1(Cc2ccccc2F)CCCN(CCc2ccccc2)C1 (stereo not shown) | -30.5% |
| CCOc1ccccc1CN1CCN(Cc2cccc3nonc23)CC1CCO (stereo not shown) | -50% |
| O=C(c1cccc(Cl)c1)N1CCC(c2nc3ccccc3[nH]2)CC1 | -0.145% |
| Cc1nc(NCCc2ccc(S(N)(=O)=O)cc2)c2c3c(sc2n1)CCC3 | 11.8% |
| COc1cc(NC(=O)CN2CCCCCC2)cc(OC)c1 | 13.5% |
| CCOc1ccc(NC(=O)CN2CCN(CC(=O)Nc3ccccc3OC)CC2)cc1 | -30.9% |
| CC(=O)c1ccc(-c2ccc(C(=O)NC3CC(C)(C)NC(C)(C)C3)o2)cc1 | -71.1% |
| Cc1ccc(C(=O)C[n+]2cccc3ccccc32)cc1.[Br-] | 7.24% |
| CCOc1ccccc1NC(=O)N1CCC(C(=O)c2ccc(F)cc2)CC1 | 9.5% |
| COc1ccc(C(=O)Nc2c(C)ccc3nsnc23)cc1[N+](=O)[O-] | 3.23% |
| O=C(c1cc(F)c(F)cc1Cl)N1CCN(c2ccc([N+](=O)[O-])c3ncccc23)CC1 | -53.6% |
| COc1ccc(OC)c(S(=O)(=O)N2CCC(C(=O)NCc3ccccc3OC)CC2)c1 | 3.09% |
| CCn1c(SCC(=O)c2cc(C)n(-c3ccc(C(=O)OC)cc3)c2C)nnc1-c1cccnc1 | 1.88% |
| O=[N+]([O-])c1ccc(N2CCN(C(=S)NCc3ccc(Cl)cc3)CC2)cc1 | 12.9% |
| Cc1ccc(S(=O)(=O)c2cc3c(=O)n4ccccc4nc3n(Cc3ccco3)c2=N)cc1 | -0.218% |
| O=C(/C=C/c1cccc(F)c1)Nc1cc(S(=O)(=O)N2CCOCC2)ccc1N1CCCC1 | 0.626% |

| Compound | hERG current change (%, negative = inhibition) at 1uM |
| --- | --- |
| O=C(NCCc1cccc(Cl)c1)c1cc2ccccc2oc1=O | 12.5% |
| O=C(CN1CCN(c2ccc(O)cc2)CC1)Nc1ccc(SC(F)F)cc1 | -78.4% |
| COC(=O)c1cc(Cl)cc(Cl)c1OS(=O)(=O)N(C)C | 1.43% |
| O=C(c1ccc(C(F)(F)F)cc1)C1CCCN(Cc2cccn2-c2ncccn2)C1 (stereo not shown) | -88% |
| CN(C)CCCN(C(=O)c1ccco1)c1nc2c(F)cccc2s1.Cl | -62.9% |
| COc1ccc(CCn2c(SCCN3CCCCC3)nc3ccccc3c2=O)cc1OC | -8.22% |
| CCCCn1c(NC(=O)c2ccc(Br)o2)c(C(=O)OCC)c2nc3ccccc3nc21 | -17.9% |
| CCNC(=O)c1ccc(CSc2nc3ccccc3s2)cc1 | 11.4% |
| Cc1cccc(N2CCN(C(=O)c3ccc4nc(N5CCCCC5)sc4c3)CC2)c1C | 8.76% |
| COc1ccc(C(=O)N/N=C/c2cc(Br)ccc2O)cc1OC | 14.7% |
| CCOC(=O)NNC(=O)CCn1c2c(c3ccccc31)CCCC2 | 6.89% |
| Fc1ccc(N2Cc3ccsc3C=N2)cc1 | 9.09% |
| COC(=O)c1ccc(C(=O)NC2CCCc3c2cnn3-c2ccc(C)c(C)c2)cc1 (stereo not shown) | 12.4% |
| Clc1ccc(CN2CCC(Cc3ccccc3)CC2)cc1 | 12.3% |
| CCCCCCCCCCCCCCCC[N+](C)(C)CCN(Cc1ccc(OC)cc1)c1ncccn1.[Br-] | -61.5% |
| COc1ccc(C(=O)NC2CC2)cc1OC1CCN(Cc2cc(C)cc(C)c2)CC1 | -57.7% |
| O=C(OCc1cc(=O)n2c(n1)sc1ccccc12)c1ccc(O)cc1O | 7.81% |
| CN1CC(=O)Nc2ccc([N+](=O)[O-])cc2C1=O | 17.6% |
| O=C(CN1CCOCC1)Nc1ccc(Br)cc1C(=O)c1ccccc1 | -3.67% |
| CCCCNC(=O)CCCCCNS(=O)(=O)c1ccc(Br)cc1 | -26.3% |
| CC1=CCC(C(=O)O)C(C(=O)Nc2cccnc2)C1 (stereo not shown) | 5.97% |
| C=CCn1c(SCC(=O)NNC(=O)Nc2cccc(Cl)c2)nnc1-c1ccccc1 | 6.04% |

| Compound | hERG current change (%, negative = inhibition) at 1uM |
| --- | --- |
| C=CCn1c(O)c(C(CC)=NCc2ccco2)c(=O)[nH]c1=O | 2.16% |
| COc1ccc(C(C(O)C(=O)c2c[nH]c3ccccc23)N2CCN(c3ccc(OC)cc3)CC2)cc1 (stereo not shown) | 2.28% |
| Cc1cc(Cl)ccc1OCCCC(=O)N1CCN(C(=O)c2ccco2)CC1 | -59.1% |
| N#Cc1cccc(S(=O)(=O)N2CCN(c3ccnc4cc(Cl)ccc34)CC2)c1 | -57.2% |
| O=c1oc2ccc(Cl)cc2cc1-c1ccccc1 | 16.1% |
| C=CCn1c(SCC(=O)Nc2ccc(C(=O)OCC)cc2)nnc1-c1cccs1 | 12.3% |
| CN1CCN(c2ccc(Cl)cc2NC(=O)CCN2C(=O)c3ccccc3C2=O)CC1 | 6.75% |
| Cc1cccn2c(=O)c3cc(C(=O)NC4CCCCC4)n(C)c3nc12 | 13.8% |
| Cc1ccc2c(CC(=O)N(C)c3c(N)n(Cc4ccccc4)c(=O)[nH]c3=O)coc2c1 | 8.06% |
| OCCC1CN(Cc2cccc3nonc23)CCN1Cc1ccsc1 (stereo not shown) | -15.7% |
| COc1ccc(S(=O)(=O)N2CCCCCC2)cc1C(=O)N(C)Cc1ccccc1F | 6.9% |
| C=C(C)c1cccc(C(C)(C)NC(=O)NC2CC(C)(C)NC(C)(C)C2)c1 | 7.67% |
| CCCc1cc(C(=O)NCCc2ccccc2)no1 | -4.85% |
| O=C(NCC(=O)N1CC=C(c2ccccc2)CC1)c1ccco1 | -50.9% |
| O=C(COc1ccc2ccc(=O)oc2c1)Nc1nccs1 | 2.46% |
| COc1ccc(-c2cc(N)n(S(=O)(=O)Cc3ccccc3)n2)c(OC)c1 | -4.34% |
| CC[C@]12CCCN3CCc4c(n(c5ccccc45)[C@@](O)(C(=O)OC)C1)[C@@H]32 | -85.4% |
| COc1ccc(CCC(=O)N2CCN(C3CCCCC3)CC2)cc1 | -56.7% |
| Cc1ccccc1-c1nc(CN2CCC(C(=O)NCc3ccco3)CC2)c(C)o1 | -34.7% |
| COc1ccc(CCNc2nc(-c3cccnc3)nc3ccccc23)cc1OC | 9.94% |
| CCC(=O)OC1(c2ccccc2)C(C)CN(C)CC1C.Cl (stereo not shown) | 8.82% |
| O=C1Nc2ccc(Cl)cc2/C1=C/C1CC=CCC1 (stereo not shown) | 7.83% |

| Compound | hERG current change (%, negative = inhibition) at 1uM |
| --- | --- |
| NS(=O)(=O)c1ccc(NCCCn2ccnc2)c([N+](=O)[O-])c1 | 12% |
| CCN(CC)S(=O)(=O)c1ccc(NCCCn2ccnc2)c([N+](=O)[O-])c1 | -7.58% |
| CC(=O)[O-].[K+].c1ccc2c(c1)OCCOCCOc1ccccc1OCCOCCO2 | -80.7% |
| Cc1c(NC(=O)/C(C#N)=C/c2ccccc2)c(=O)n(-c2ccccc2)n1C | 8.78% |
| O=C(O)CCC(=O)Nc1cccc(-c2csc(-c3ccccc3)n2)c1 | 4.25% |
| O=C(COc1ccc(Cl)cc1)N1CCN(Cc2ccc3c(c2)OCO3)CC1 | -6.58% |
| COc1ccccc1NC(=O)CSc1nnc(C2CCCCC2)n1-c1ccccc1 | 2.23% |
| CCn1cc(C(=O)NCCCN2CC(C)CC(C)C2)c(=O)c2cc(S(=O)(=O)N(C)C3CCCCC3)ccc21 (stereo not shown) | -91.4% |
| CCC1CCCCN1CCCNC(=O)c1ccc2c(c1)N(Cc1ccc(F)cc1)C(=O)c1ccccc1S2=O (stereo not shown) | -13.7% |
| C#CCOCCOCCOCCNc1nc(N2CCN(C(=O)[C@H](CCC(=O)O)n3cc(C(N)Cc4ccc(O)cc4)nn3)CC2)nc(N2CCN(C(=O)[C@H](CCC(=O)O)n3cc(C(N)Cc4ccc(O)cc4)nn3)CC2)n1.Cl (stereo partly shown) | 12.3% |
| COc1ccc(C2CC(c3ccccc3)=NN2c2ccc(S(N)(=O)=O)cc2)cc1OC (stereo not shown) | 7.52% |
| CS(=O)(=O)N(CC(=O)N1CCN(Cc2ccccc2)CC1)c1cccc([N+](=O)[O-])c1 | -73.1% |
| CC(=O)Nc1ccc(CN2CCC(n3nccc3NC(=O)CCc3ccccc3)CC2)cc1 | 11.7% |
| CNS(=O)(=O)c1cccc(C(=O)OCC(=O)c2cc3ccccc3o2)c1 | 21% |
| Cc1oc(C(C)(C)C)cc1C(=O)Nc1ccc(N2CCOCC2)cc1 | 4.63% |
| O=C(NCC1CCCO1)c1cccc2ccccc12 (stereo not shown) | 17.8% |
| CCc1ccc(CNC(=O)CCCC(=O)n2nc(C)c3ccccc32)cc1 | 16.1% |
| COc1ccc(C2c3ccc(O)cc3Oc3ncn(Cc4ccco4)c(=N)c32)cc1 (stereo not shown) | -43.5% |
| O=C(NCc1cccnc1)/C(=C/c1ccccc1)NC(=O)c1ccccc1 | -23.3% |
| COCCNc1nc(SCC(=O)N2CCN(c3ccccc3)CC2)nc2ccccc12 | -94.4% |
| Cn1c(SCC(=O)NC2CC2)nnc1-c1ccccc1 | 6.86% |
| O=C(COc1ccc(F)cc1)Nc1ccc(-n2cnnn2)cc1 | -27.2% |
